Experimental data: PubChem BioAssay (NCI)
About 83,000 compounds went through this panel and 20% of them were active in at least one assay; those are over-represented in the sample as a whole.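 Cell lines were cultured in 96-well plates, exposed to a single compound concentration, and assessed for percent growth 48 hours later.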 Unmarked numbers belong to inactive results. Activity calls are given as the source filed them. The calls were made as follows: active = growth percent below 10; inactive = the rest.

Columns and labels:
Assay in all cases: NCI-60 one-dose screen, 48 h (100 = growth as untreated, 0 = no growth, -100 = all killed)
Conditions in all cases: 10 µM unless noted
DU-145 prostate = system: DU-145 prostate
K-562 leukemia = system: K-562 leukemia
MALME-3M melanoma = system: MALME-3M melanoma
MDA-MB-231 breast = system: MDA-MB-231 breast
RXF 393 renal = system: RXF 393 renal
SF-268 CNS = system: SF-268 CNS
SF-295 CNS = system: SF-295 CNS
SF-539 CNS = system: SF-539 CNS
UACC-257 melanoma = system: UACC-257 melanoma
M14 melanoma = system: M14 melanoma

SMILES	growth (DU-145 prostate)	growth (K-562 leukemia)	growth (MALME-3M melanoma)	growth (MDA-MB-231 breast)	growth (RXF 393 renal)	growth (SF-268 CNS)	growth (SF-295 CNS)	growth (SF-539 CNS)	growth (UACC-257 melanoma)	growth (M14 melanoma)
CNC(=O)c1cc(Oc2ccc(NC(=O)c3nc(S(C)(=O)=O)n(C)c3-c3ccc(F)cc3)cc2)ccn1	56.9%	61%	77.5%	83%	58.4%	70.4%	70.2%	85.6%	96.4%	50.4%
COc1ccc([C@@H]2[C@@H](Cl)C(=O)N2c2cc(OC)c(OC)c(OC)c2)cc1C	12.9%	9.59% (active)	76%	18.3%	19.8%	30.2%	15.7%	3.27% (active)	80.7%	11.7%
CCN(CC)C(Cl)=Nc1ccc(Cl)cc1	119%	121%	116%	102%	107%	106%	97.1%	106%	98.8%	107%
COc1ccc(-c2cn(-c3cccc(C(=O)/C=C/c4ccc(O)c(OC)c4)c3)c(=O)[nH]2)cc1	6.8% (active)	25.7%	72.5%	38.9%	-60.9% (active)	19.1%	15.2%	10.5%	40.3%	51%
COc1ccccc1NC(=O)OCC12COCN1COC2	112%	104%	103%	102%	108%	106%	103%	103%	89.9%	104%
COc1cc(C2CC(c3cccc(Nc4ccnc5cc(Cl)ccc45)c3)=NN2c2ccc(Cl)cc2)cc(OC)c1OC (stereo not given)	75.1%	11.2%	44.5%	67%	62.1%	51.9%	3.25% (active)	43.3%	57.1%	25.4%
Nc1nc(N)c2c(n1)NC(c1sc(Cl)nc1Cl)CC(c1ccccc1)=N2 (stereo not given)	75.1%	17.5%	26.8%	47.8%	43.8%	53.6%	35.2%	35.4%	68.6%	26.2%
Fc1ccc(-c2ccnc3nc(-c4ccncc4)nn23)cc1	101%	98.1%	114%	113%	105%	97.1%	111%	101%	111%	107%
Clc1ccc2c(c1)-n1cccc1C(c1ccc3ccccc3c1)=NC2	115%	49.4%	97.8%	120%	96.1%	109%	80.6%	103%	100%	87.8%
COc1ccc2[nH]cc(C(c3ccc(Cl)cc3)N3CCCC3)c2c1 (stereo not given)	101%	90.2%	72.8%	94.6%	82.9%	92.5%	94%	98.2%	91.9%	95%
CCCCn1c(C)nc2cc(Nc3nc(Cl)nc4nc[nH]c34)ccc21	89.6%	90.3%	79.8%	75%	81.9%	92.4%	74.5%	76.3%	100%	86.8%
CCCc1n(Cc2ccc3ccccc3c2)c2ccccc2[n+]1Cc1ccc2ccccc2c1	2.32% (active)	-70.8% (active)	-63% (active)	-71.7% (active)	-79.3% (active)	-49.7% (active)	-59.8% (active)	-34.5% (active)	-49.9% (active)	-72% (active)
Clc1ccc(Nc2ncnc3c2sc2ncccc23)c(Cl)c1	20.1%	43.4%	58.2%	61.1%	34%	18.4%	17.9%	6.17% (active)	39.3%	-25.6% (active)
O=C(OCc1ccc2c(Cl)cc(Cl)c(O)c2n1)c1cc2ccccc2[nH]1	-94.5% (active)	-5.38% (active)	-77.7% (active)	-78.3% (active)	-94.9% (active)	-80.4% (active)	64.3%	-91.1% (active)	-72.4% (active)	-69.7% (active)
O=C(O)Cn1ccc2ccccc21	119%	93.4%	96.7%	88.8%	114%	115%	113%	92.8%	113%	93.2%
Cc1ccc2nc(CN(CCN(Cc3nc4ccc(C)cc4[nH]3)Cc3nc4ccc(C)cc4[nH]3)Cc3nc4ccc(C)cc4[nH]3)[nH]c2c1	-99.6% (active)	-25.7% (active)	-70.4% (active)	-81.7% (active)	-92.5% (active)	-85% (active)	-86.8% (active)	-99.7% (active)	-91.8% (active)	-79.4% (active)
CN(C)c1ccc(/C=N/Nc2nnc3n2N=C(c2ccc(Cl)cc2)CS3)cc1	100%	79%	128%	101%	69.7%	97.8%	101%	103%	106%	100%
C[C@]12CCc3nc(Nc4ccc(O)cc4)sc3C1=CC[C@@H]1[C@@H]2CC[C@]2(C)/C(=N/NC(N)=S)CC[C@@H]12	-62.4% (active)	-2.83% (active)	-60.5% (active)	-40.4% (active)	-67.6% (active)	-17% (active)	-8.62% (active)	5.79% (active)	-9.35% (active)	-23.8% (active)
COc1ccc(C2CC(c3ccc(Nc4ccnc5cc(Cl)ccc45)cc3)=NN2c2ccccc2)cc1 (stereo not given)	105%	67.9%	94.4%	103%	109%	108%	107%	88.2%	97.4%	99.6%
COc1cc(CN2CCO[C@H](COc3cccc(F)c3)C2)ccc1Cl	41.5%	21.1%	63.8%	33.2%	79.3%	48.2%	28%	59.5%	19.2%	39.1%
NS(=O)(=O)c1ccc(N2N=C(c3cccs3)CC2c2ccccc2O)cc1 (stereo not given)	-45% (active)	4.59% (active)	47.9%	-19.3% (active)	27.1%	7.15% (active)	1.4% (active)	-23.5% (active)	33.2%	0.852% (active)
CCOC(=O)C1=C(C)NC(SCc2nnc(-c3ccc(Cl)cc3)o2)=NC1c1ccc(Br)cc1 (stereo not given)	84.3%	60.7%	83.1%	59.8%	75%	86.6%	73.6%	88.7%	73%	74%
O=C(O)/C=C(\c1nc2ccc([N+](=O)[O-])cc2[nH]1)c1cc(Cl)ccc1O	39.9%	14.7%	6.7% (active)	13.1%	39.1%	32.2%	21.6%	26.3%	17.8%	25.8%
CC(C)(C)c1ccc(Cn2c(-c3nonc3N)nc3ccccc32)cc1	83.3%	19.1%	82.3%	81.8%	77.8%	75.6%	71.5%	89.7%	76.8%	66.9%
N#Cc1nc(-c2cccc(Br)c2)cc(-c2ccc(Nc3nc(N4CCCCC4)nc(N4CCCCC4)n3)cc2)c1N	-39% (active)	4.51% (active)	-80.9% (active)	-67.4% (active)	-70.9% (active)	5.03% (active)	82.8%	-75.9% (active)	-35.8% (active)	2.1% (active)
CN(C)c1ccc(/C=C(\C#N)c2nc3ccccc3n2C)cc1	25.7%	32%	61.7%	48.8%	3.51% (active)	52.6%	13.1%	11.6%	43.9%	34.4%
C=CCn1c(C)nc2cc(Nc3nc(N4CCOCC4)nc4nc[nH]c34)ccc21	109%	71%	97.7%	77.7%	85.1%	99%	85%	87.3%	94%	97%
